Source: PubChem BioAssay AID1209 (Sanford-Burnham Center for Chemical Genomics, 2008)
The whole screen tested about 190,000 compounds, of which about 810 (0.43%) were called active. The sample as a whole holds a higher share of actives than the screen did. Unmarked numbers belong to inactive results. No stated cut-off is given here; in the data, active means inhibition above about 50%; inactive means the rest.

Biological target: Mannose-6-phosphate isomerase (Homo sapiens) (UniProt P34949)
Assay: MPI enzyme activity inhibition – biochemical, fluorescence intensity, coupled assay, primary screen (AID 1209);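 further: plate controls were DMSO vehicle for no effect and wells lacking substrate for full effect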
Conditions: purified PMI enzyme, at 20 µM, hits give high values

Chain of Mannose-6-phosphate isomerase (Homo sapiens) (P34949 whole entry, looked up): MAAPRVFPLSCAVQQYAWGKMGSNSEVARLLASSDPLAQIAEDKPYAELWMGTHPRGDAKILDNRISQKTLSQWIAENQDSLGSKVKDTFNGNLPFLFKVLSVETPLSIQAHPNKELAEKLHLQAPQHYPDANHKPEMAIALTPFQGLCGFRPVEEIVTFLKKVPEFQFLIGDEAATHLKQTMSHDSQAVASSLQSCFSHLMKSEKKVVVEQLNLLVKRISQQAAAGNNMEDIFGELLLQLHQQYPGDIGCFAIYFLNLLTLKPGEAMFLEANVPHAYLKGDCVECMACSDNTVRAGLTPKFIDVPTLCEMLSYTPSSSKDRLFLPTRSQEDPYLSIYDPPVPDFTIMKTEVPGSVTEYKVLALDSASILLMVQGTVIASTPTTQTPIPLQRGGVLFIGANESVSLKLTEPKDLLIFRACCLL

SMILES | inhibition
CC(NC(=O)C(=O)N/N=C\c1cccc([N+](=O)[O-])c1)c1ccccc1 (stereo unspecified) | 10.5%
c1ccc(CNc2ncnc3nc[nH]c23)nc1 | 8.8%
CS(=O)(=O)N1CCN=C1SCc1ccc([N+](=O)[O-])cc1 | -2.2%
CN1CCN(Cc2cc(Cl)c3cccnc3c2OC(=O)c2cccs2)CC1 | 15.8%
CCc1ccc(NC(=S)/N=C(\N)Nc2nc(C)c3cc(CC)ccc3n2)cc1 | 11.4%
Cc1c(Cc2ccc3c(c2)OCO3)sc(NC(=O)c2ccccc2)c1C(N)=O | -2.5%
CCc1c(C(C)S(=O)(=O)c2ccccc2)[nH]c(=O)n1CC (stereo unspecified) | -38%
Fc1ccc(C2c3cccn3CCN2C(=S)Nc2cccc(Br)c2)cc1 (stereo unspecified) | 5.7%
CN1CCN(c2ccc(NC(=O)c3ccc(-c4ccc(Br)cc4)o3)cc2)CC1 | -0.8%
CCn1c(C)nc2cc(C(=O)N/N=C/c3ccccc3C)ccc21 | -4.6%
CC(C)(C)c1cc(CCC(=O)NN)cc(C(C)(C)C)c1O | -6.6%
Cn1c(=O)oc2cc(S(=O)(=O)N3CCC(C(=O)NCc4ccc(F)cc4)CC3)ccc21 | 4.5%
CCOC(=O)c1sc(NC(=O)c2cc(-c3ccc(C)cc3)nc3ccccc23)c(C#N)c1C | 67.7% (active)
NS(=O)(=O)c1ccc(CCNC(=O)CSc2ccc3ccccc3c2)cc1 | -13.1%
CC(=O)/C(CN1CCCCC1)=N\O | -6.1%
Cc1ccc(S(=O)(=O)ON=C2CCN(S(=O)(=O)c3ccccc3)CC2)cc1 | 8%
COC(=O)Cc1c(C(=O)OC)nnn1-c1cccc(C(F)(F)F)c1 | 75.8% (active)
Cc1cc(=O)n2ccsc2n1 | 7.1%
Cc1ccsc1/C=C1\CCc2ccccc2C1=O | 25.2%
C=CCOC(=O)C1=C[C@H](c2ccc(Br)cc2)[C@@H](CCCO)[C@H](OCC)O1 | 17.5%
COCCNC(=S)Nc1cccc2cnccc12 | 17.7%
CC1=CC(C)(C)Nc2ccc(OC(=O)CN3C(=O)c4ccccc4C3=O)cc21 | 16.6%
O=C(NCc1ccncc1)c1ccc(N2CCCC2)c([N+](=O)[O-])c1 | 72.1% (active)
CCN(CC)S(=O)(=O)c1ccc(OC)c(NC(=O)Cc2cccs2)c1 | -11.3%
COc1ccc(CCNC(=O)C2CC(=O)N(CCc3ccccc3)C2)cc1OC (stereo unspecified) | 0%
C/C(=C\C(=O)c1ccccc1)NNc1nc2ccccc2s1 | -3.4%

SMILES | inhibition
CN(C)/C=C1/Oc2c(ccc3ccccc23)C1=O | 21.5%
CN1CCc2ccccc2C1C1CCNCC1 (stereo unspecified) | -2.5%
N#Cc1cc(N)ccc1Sc1ccccc1 | 4.7%
O=C(c1ccc(F)cc1)N1CCN2C(=O)c3ccccc3C12c1ccc(Cl)cc1 (stereo unspecified) | 8.3%
COc1ccc(N(CC(=O)Nc2ccc3c(c2)OCO3)S(C)(=O)=O)c(OC)c1 | -4.4%
CC1CC1C(=O)Nc1cc(S(=O)(=O)N2CCOCC2)ccc1N1CCCC1 (stereo unspecified) | -3.9%
O=C(Cc1csc(N2CCOCC2)n1)N/N=C/c1ccc(O)c(O)c1O | 83.3% (active)
O=C(Nc1cccc(S(=O)(=O)N2CCOCC2)c1)c1cn(-c2ccccc2)nc1-c1ccc(F)cc1 | 6.6%
CN1C(=O)C(Cl)(Cl)C(=O)c2ccccc21 | 77.4% (active)
Cc1ccc(N=c2ssnc2Cl)cc1 | 75.1% (active)
COc1ccc(/C=N/NC(=O)c2ccc(N)cc2)cc1Cn1cc([N+](=O)[O-])cn1 | 2.9%
Oc1cccc(/C=N/Nc2cc(N3CCCC3)nc(N3CCCC3)n2)c1 | 41.2%
CNC(=S)N1CCc2cc(OC)c(OC)cc2C1COc1ccc(F)cc1 (stereo unspecified) | 10.3%
CN(C)c1ccc(NC(=O)Cn2ncn3c(cc4ccccc43)c2=O)cc1 | 22.7%
COCCCn1c(=NC(=O)c2ccc3c(c2)OCO3)c(C#N)cc2c(=O)n3cccc(C)c3nc21 | 1.8%
N#CC1=C2SCN(Cc3ccco3)CN2C(=O)CC1c1ccccc1F (stereo unspecified) | 43.7%
Cc1ccc(N(C(C)C(=O)Nc2c(C)n(C)n(-c3ccccc3)c2=O)S(C)(=O)=O)cc1C (stereo unspecified) | -4.4%
CC1CCCC2(C1)NC(=S)c1c(sc3c1CCCC3)N2 (stereo unspecified) | 74.4% (active)
O=C(COc1cccnc1[N+](=O)[O-])N1CCN(S(=O)(=O)c2ccccc2)CC1 | 12.8%
CCCCC(=O)Nc1sc(C(=O)N(CC)CC)c(C)c1C(=O)OC | 58.3% (active)
Cc1nc2ccc(NC(=O)c3ccc(S(=O)(=O)N4CCOCC4)cc3)cc2s1 | 1.9%
COc1ccc(NC(=S)NNC(=O)c2nnn(-c3ccccc3)c2C)cc1 | -2%
Cc1nn(C)c(C(=O)N/N=C/c2ccc(C(F)(F)F)cc2)c1[N+](=O)[O-] | 1.6%
O=[N+]([O-])c1cc2oc3c(c2c(C=NCc2ccncc2)c1O)CCCC3 | 27.8%
Oc1ccc(/C=N\Nc2cc(N3CCOCC3)nc(N3CCOCC3)n2)c(O)c1 | 32.2%
COC(=O)c1cc(-c2ccccc2)n[nH]1 | 7.7%

SMILES | inhibition
Cc1ccc(S(=O)(=O)/N=C2/C=C(Sc3ncn[nH]3)C(=O)c3ccccc32)cc1 | 101% (active)
Cc1ccc(C(=O)c2c[nH]cc2-c2ccccc2)cc1 | -1%
CC(Nc1ccc2c(c1)OCCO2)C(=O)N1CCc2ccccc21 (stereo unspecified) | 6.4%
Cc1sc(NC(=O)Nc2ccccc2)c(C(N)=O)c1C | 53.1% (active)
COc1ccccc1NC(=O)c1ccc(NC(=O)COC(=O)C2CCCCC2)cc1 | 10.6%
O=[N+]([O-])c1c(NCCCO)cc(Sc2ccc(Cl)cc2)c2nonc12 | 50.2% (active)
CN1CSC2=C(C#N)C(c3cccc(OCc4ccccc4)c3)CC(=O)N2C1 (stereo unspecified) | 29.7%
CCS(=O)(=O)c1ccc(O)c(NC(=O)COc2ccc(OC)cc2)c1 | 9.9%
CCOC(=O)c1sc(=S)n(-c2ccccc2OC)c1N | 21.8%
COc1ccc(-c2noc(CN(C(=O)C(C)(C)C)C(C)C)n2)cc1 | 15.9%
CCN(CC)Cc1c(O)ccc2c(=O)c(-c3ccc4c(c3)OCCO4)coc12 | 5.6%
O=C(CN1C(=O)C2C3C=CC(C3)C2C1=O)Nc1ccc(F)cc1 (stereo unspecified) | 0.9%
CC(=O)c1c(OC(=O)c2ccco2)c2ccccc2n1C | 4%
COc1ccc(OCc2nnc(SCC(=O)O)n2N)cc1 | 4.6%
CC1CCCC(C(=O)O)N1C(=O)CCSSCCC(=O)N1C(C)CCCC1C(=O)O (stereo unspecified) | -1.2%
Nc1ncnc2nc(SCc3ccccc3)[nH]c12 | 9.5%
O=C(C1=C(c2ccccc2)C(=O)c2ccccc2C1=O)c1ccccc1 | 48.7%
Oc1ccc(/C=N/Nc2cc(N3CCOCC3)nc(N3CCOCC3)n2)cc1O | 76.8% (active)
CCOC(=O)C1CCCN(Cc2cc(=O)oc3cc(C)ccc23)C1 (stereo unspecified) | -10.2%
O=C(N/C(=C\c1cccc([N+](=O)[O-])c1)C(=O)N1CCOCC1)c1ccc([N+](=O)[O-])cc1 | 12.3%
Cn1c(=O)c2c(nc(NC3CCCCC3)n2CC(=O)C23CC4CC(CC(C4)C2)C3)n(C)c1=O | 1.2%
COc1ccccc1CNC(=O)c1cc2c(s1)CS(=O)(=O)C2 | 2.6%
Cc1sc(NC(=O)c2ccccc2)c(C(=O)c2ccccc2)c1C | 57.2% (active)
COc1ccc(C(=O)NCc2ccccc2)cc1Br | 1.4%
COc1ccc2c(=O)c(-c3ccccc3)coc2c1 | 52.5% (active)
CCOC(=O)c1c(C)oc2c1c(C=NCC1CCCO1)c(O)c1ccccc12 (stereo unspecified) | 63.6% (active)

SMILES | inhibition
CCS(=O)(=O)c1ccc2oc(Nc3ccc(C(C)C)cc3)nc2c1 | 63.4% (active)
O=[N+]([O-])c1cccc(-c2noc(COc3ccccc3)n2)c1 | 57.3% (active)
CC(C)(C)NC(=O)c1cc(-c2ccccc2)n[nH]1 | 70.1% (active)
O=C(O)C1Sc2[nH]c(=O)sc2C2c3cc(Cl)ccc3OC(=O)C12 (stereo unspecified) | 50.4% (active)
CCOC(=O)/C(C)=C1\NC(C)(C)Cc2ccccc21 | 94.7% (active)
CCC1=[N+](C)c2cccc3cccc(c23)N1C | 51% (active)
CCCC(=O)Nc1cc(OC)c(OC)cc1C(=O)O | 6.8%
COc1ccc(/C=N/NC(=O)c2nn(-c3ccc(Cl)cc3)c(=O)c3c(N)scc23)cc1 | 50.7% (active)
CCOC(=O)c1sc(NC(=O)/C=C/c2ccccc2)nc1C | -6.9%
CSc1ccccc1NC(=O)c1cc(-c2cccnc2)nc2ccc(Br)cc12 | -3%
O=C(CCc1ccccc1)NC(=S)NCc1ccco1 | 7.5%
CCOC(=O)C1=C(C)NC(SC(C)=O)=NC1c1ccc(OC(C)=O)c(OC)c1 (stereo unspecified) | 17.5%
S=c1[nH]ncn1/N=C/c1ccccn1 | 5.3%
COc1cc(/C=N/Nc2nc(C)nc3c2cnn3-c2ccccc2)ccc1O | 6.9%
CC(=O)c1[nH]c(C)c(C(C)=O)c1C | 11%
COc1ccccc1-n1c(SCC(=O)NC2CCS(=O)(=O)C2)nc2cc([N+](=O)[O-])ccc21 (stereo unspecified) | 5.5%
CC1(c2ccc([N+](=O)[O-])cc2)CC(C)(C)N(C(=O)c2ccccc2)c2ccccc21 (stereo unspecified) | 15.2%
CC1=C(C)/C(=N/OC(=O)c2cccc([N+](=O)[O-])c2)C=CC1=O | 4.4%
CC(OC(=O)c1cccnc1Cl)C(=O)Nc1ccc2c(c1)OCCO2 (stereo unspecified) | -6.6%
Cc1ccc(NC(=O)c2ccc(Br)o2)cc1S(=O)(=O)N(C)C | -19%
O=C(NCc1ccc2c(c1)OCO2)c1ccc(N2CCCCCC2)c([N+](=O)[O-])c1 | 10.1%
C[C@@](Cc1ccc(O)c(O)c1)(NN)C(=O)O | 12.9%
CCOC(=O)c1cnc2c(-c3ccccc3)c(C)nn2c1N | 9.6%
